Records with an inconclusive call do not appear. Calls of active or inactive are those of the source. Calls come from the whole dose curve; as a rule, active = well fitted curve in the direction sought with a large enough effect; inconclusive = small, poorly fitted or top-dose-only effect, or another doubt; inactive = no such curve, though single readings can be large; an effect the other way counts as inactive or inconclusive.
How the values were obtained:
[1] = target: Aldehyde dehydrogenase, mitochondrial (Homo sapiens) (UniProt P05091); assay: qHTS for Inhibitors of the Aldehyde Dehydrogenase Family (ALDH2) Primary screen (AID 2061308); details: ALDH2 enzyme inhibition qHTS, 1536-well; series mostly up to 56 µM; note: nearly all actives have a fitted effect of over 55% in size; note: potency is the fitted concentration of half-maximal effect
[2] = target: Retinaldehyde dehydrogenase 3 (Homo sapiens) (UniProt P47895); assay: qHTS for Inhibitors of the Aldehyde Dehydrogenase Family (ALDH1A3) Primary screen (AID 2061315); details: ALDH inhibition qHTS; series mostly up to 56 µM
[3] = target: Aldehyde dehydrogenase 1A1 (Homo sapiens) (UniProt P00352); assay: qHTS for Inhibitors of the Aldehyde Dehydrogenase Family (ALDH1A1) Confirmatory screens (AID 2061316); details: ALDH inhibition qHTS; series mostly up to 47.3 µM; note: potency is the fitted concentration of half-maximal effect; nearly all actives have a fitted effect of over 65% in size
[4] = BET inhibitor-based combinations targeting novel dependencies in MECOM-rearranged (r) AML: SET-2 cell line (AID 2202231); details: SET-2 AML cells viability, CellTiter-Glo luminescence, 48 h; viability: hits give low values, concentration not given here; note: potency is the fitted concentration of half-maximal effect; nearly all actives have a fitted effect of over 35% in size
Outline: (§1)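 Viability of cells (500 per well) is scored by luminescent CellTiter-Glo at 48 hr post-dosing. Eleven-point titrations are normalized to DMSO and empty controls and reduced to AUC values.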

[5] = BET inhibitor-based combinations targeting novel dependencies in MECOM-rearranged (r) AML: OCI-AML3 cell line (AID 2202232); details: CellTiter-Glo luminescence, 48 h; Potency: OCI-AML3 viability; series mostly up to 46 µM; note: potency is the fitted concentration of half-maximal effect; nearly all actives have a fitted effect of over 35% in size
Outline: as §1

[6] = BET inhibitor-based combinations targeting novel dependencies in MECOM-rearranged (r) AML: MV-4-11 cell line (AID 2202233); details: MV-4-11 AML viability, CellTiter-Glo luminescence, 48 h; series mostly up to 46 µM; note: potency is the fitted concentration of half-maximal effect; nearly all actives have a fitted effect of over 45% in size
Outline: (§2)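 Using pin-tool transfer, drugs were added in 11 doses to cells (500/well), incubated 48 hr, and assessed with CellTiter-Glo. Z-AUC is a mean-centring transformation applied separately to each screened line.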

[7] = BET inhibitor-based combinations targeting novel dependencies in MECOM-rearranged (r) AML: HNT-34 cell line (AID 2202234); details: HNT-34 AML viability, CellTiter-Glo luminescence, 48 h; series mostly up to 46 µM; note: potency is the fitted concentration of half-maximal effect; nearly all actives have a fitted effect of over 35% in size
Outline: as §2

[8] = BET inhibitor-based combinations targeting novel dependencies in MECOM-rearranged (r) AML: AML-191 cell line (AID 2202236; note: potency is the fitted concentration of half-maximal effect; nearly all actives have a fitted effect of over 35% in size); details: AML-191 viability, CellTiter-Glo luminescence, 48 h; series mostly up to 46 µM
Outline: as §1

[9] = BET inhibitor-based combinations targeting novel dependencies in MECOM-rearranged (r) AML: AML-194 cell line (AID 2202237; note: potency is the fitted concentration of half-maximal effect; nearly all actives have a fitted effect of over 40% in size); details: AML-194 (MECOM-r AML) viability, CellTiter-Glo, 48 h; series mostly up to 46 µM
Outline: as §1

[10] = BET inhibitor-based combinations targeting novel dependencies in MECOM-rearranged (r) AML: UCSD-AML1 cell line (AID 2202235); details: UCSD-AML1 AML cells viability, CellTiter-Glo, 48 h; series mostly up to 46 µM; note: potency is the fitted concentration of half-maximal effect; nearly all actives have a fitted effect of over 40% in size
Outline: as §2

Measured: Potency

O=C1Nc2cc(Cl)ccc2Nc2cscc21
active: [1] 14.1 µM | [3] 7.12 µM
inactive: [2]

COc1ccc(OC)c(-c2nnc3ccc(-c4ccc(OC)c(O[C@@H]5CCOC5)c4)nn23)c1
active: [4] 8.33 µM | [5] 4.17 µM | [6] 5.25 µM | [7] 1.05 µM | [8] 2.35 µM | [9] 2.35 µM
inactive: [1] | [2]

NC[C@@](O)(c1ccc(Cl)cc1)c1ccc(-c2cn[nH]c2)cc1
inactive: [1] | [2]
active: [4] 7.42 µM | [5] 5.25 µM | [6] 4.68 µM | [7] 4.17 µM | [10] 9.34 µM | [8] 7.42 µM

CO[C@H]1C[C@@H]2CC[C@@H](C)[C@@](O)(O2)C(=O)C(=O)N2CCCC[C@H]2C(=O)O[C@H]([C@H](C)C[C@@H]2CC[C@@H](OC(=O)C(C)(CO)CO)[C@H](OC)C2)CC(=O)[C@H](C)/C=C(\C)[C@@H](O)[C@@H](OC)C(=O)[C@H](C)C[C@H](C)/C=C/C=C/C=C/1C
active: [4] 0.091 µM
inactive: [1] | [2]

COc1ccc(-c2ccc3ncc4c(c3c2)n(-c2ccc(N3CCNCC3)c(C(F)(F)F)c2)c(=O)n4C)cn1
active: [4] 0.332 µM | [5] 0.235 µM | [6] 0.105 µM | [7] 0.118 µM | [8] 0.132 µM | [9] 0.118 µM
inactive: [1] | [2]

C[C@H]1[C@@H](OC(=O)CCC(=O)O)O[C@@H]2O[C@@]3(C)CC[C@@H]4[C@H](C)CC[C@@H]1[C@@]24OO3
inactive: [1] | [2]
active: [4] 3.72 µM | [5] 4.17 µM | [6] 1.66 µM | [7] 2.95 µM | [10] 8.33 µM | [8] 5.25 µM | [9] 9.34 µM

From PubChem BioAssay (NCATS)
